Experiment [1] is described as follows: TOX21_p53_BLA_p2_viability: Viability Assessment in the Tox21 HCT-116 p53 Agonism Beta-lactamase Assay, Phase 2 (AID 2283591).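 Also: actives lower the ATP signal meaning cytotoxicity.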 The gist of the method: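 HCT116 p53-bla cells, 4000/well, dosed after 5 h plating (217-fold dilution of DMSO stocks) and incubated 16 h at 37C. Viability taken as cellular ATP by CellTiter-Glo luminescence after 30 min RT; signal loss marks cytotoxicity.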

Experiment [2] has as its target Cellular tumor antigen p53 (Homo sapiens) (UniProt P04637). Put plainly: TOX21_p53_BLA_p2_ratio: Tox21 HCT-116 p53 Agonism Beta-lactamase Assay, Ratio, Phase 2 (AID 2283592). The procedure, abridged:
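Readout: blue/green (460/530 nm) FRET emission ratio after 2 h CCF4-AM loading at room temperature, excitation 405 nm. HCT116 p53 bla cells, 16 h compound exposure at 37C, 5% CO2; agonist direction fitted against DMSO baseline.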

The target is the same in experiment [3]. The experiment can be described thus: TOX21_p53_BLA_p3_ratio: Tox21 HCT-116 p53 Agonism Beta-lactamase Assay, Ratio, Phase 3 (AID 2283596). The gist of the method:
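Cells were seeded at 4000/well, rested 5 h at 37C, then dosed with DMSO compound solutions (217-fold dilution) for 16 h. CCF4-AM substrate was loaded for 2 h at room temperature, and the 460/530 nm emission ratio was fitted for gain of signal versus DMSO.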

Experiment [4] is described as follows: TOX21_p53_BLA_p4_viability: Viability Assessment in the Tox21 HCT-116 p53 Agonism Beta-lactamase Assay, Phase 4 (AID 2283597).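 Also: hits lower the luminescence signal meaning cytotoxicity.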 The gist of the method: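 ATP content by CellTiter-Glo luminescence, 30 min RT, read after the beta-lactamase ratio step. Cells: HCT116, 4000/well, compound added after 5 h, exposure 16 h at 37C. Signal loss = reduced viability.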
Experiment [5] has as its target Cellular tumor antigen p53 (Homo sapiens) (UniProt P04637). The experiment can be described thus: TOX21_p53_BLA_p5_ratio: Tox21 HCT-116 p53 Agonism Beta-lactamase Assay, Ratio, Phase 5 (AID 2283599). The procedure, abridged:
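HCT-116 p53-bla cells (4000/well) plated 5 h, dosed with compound (217-fold DMSO dilution) for 16 h at 37 C; CCF4-AM substrate 2 h at room temperature. Activity is the 460/530 nm emission ratio (405 nm excitation), fitted in gain-of-signal direction versus DMSO.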

Experiment [6] shares this target. Put plainly: TOX21_p53_BLA_p4_ratio: Tox21 HCT-116 p53 Agonism Beta-lactamase Assay, Ratio, Phase 4 (AID 2283601). The procedure, abridged:
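HCT-116 p53 beta-lactamase reporter cells (4000/well) preincubated 5 h, then compound (217-fold dilution of DMSO stock) for 16 h at 37C. CCF4-AM substrate added 2 h at room temperature; 460/530 nm emission ratio fitted upward versus DMSO.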

Experiment [7] can be described thus: TOX21_p53_BLA_p3_viability: Viability Assessment in the Tox21 HCT-116 p53 Agonism Beta-lactamase Assay, Phase 3 (AID 2283593).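 Also: cells exposed to compound for 16 h before reading.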 The procedure, abridged: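 HCT116 cells, 4000/well, dosed 5 h after plating by pin transfer (217-fold dilution from DMSO stock) and incubated 16 h at 37C, 5% CO2. Viability read as ATP luminescence with CellTiter-Glo after 30 min at room temperature.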

Experiment [8] can be described thus: TOX21_p53_BLA_p5_viability: Viability Assessment in the Tox21 HCT-116 p53 Agonism Beta-lactamase Assay, Phase 5 (AID 2283600). The procedure, abridged: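 ATP luminescence (CellTiter-Glo, 30 min, RT) served as the viability read-out, with loss of signal indicating cytotoxicity. Compounds in DMSO were pinned at a 217-fold dilution onto 4000 cells/well and incubated 16 h, 37C.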

Experiment [9] deals with PGR (gene 5241) (UniProt P06401). The experiment can be described thus: TOX21_PR_BLA_Followup_Antagonist_ratio: Tox21 HEK293 Progesterone Receptor (PR) Antagonism Beta-lactamase Follow-Up Assay, Ratio (AID 2283934). The gist of the method:
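Read-out: blue/green beta-lactamase FRET ratio (cleaved ch2 over uncleaved ch1), fitted relative to DMSO baseline. Cells: PR-UAS-bla HEK293T, GAL4-UAS reporter, stimulated with 1 nM R5020 final; 16 hr compound exposure, 37C.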

A short description of experiment [10]: TOX21_PR_BLA_Followup_Agonist_viability: Viability Assessment in the Tox21 HEK293 Progesterone Receptor (PR) Agonism Beta-lactamase Follow-Up Assay (AID 2283935).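 Also: signal loss means lower viability so actives are cytotoxic.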 The procedure, abridged:
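Luminescent ATP quantitation (CellTiter-Glo, 30 min, room temperature) in the same wells as the beta-lactamase read, on PR-UAS-bla HEK293T cells exposed to compound for 16 hr at 37C in 2% charcoal-stripped serum.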

A short description of experiment [11]: TOX21_PR_BLA_Followup_Antagonist_viability: Viability Assessment in the Tox21 HEK293 Progesterone Receptor (PR) Antagonism Beta-lactamase Follow-Up Assay (AID 2283936).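 Also: cells exposed to compound with R5020 agonist for 16 h; hits lower the luminescence signal meaning cytotoxicity.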 The gist of the method:
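PR-UAS-bla HEK293T cells in medium with 2% charcoal-stripped FBS were treated with compounds plus R5020 for 16 hr at 37C. After the beta-lactamase read, CellTiter-Glo was added to the same wells and luminescence read after 30 min at room temperature.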

In experiment [12] the target is PGR (gene 5241) (UniProt P06401). The experiment can be described thus: TOX21_PR_LUC_Followup_Agonist: Tox21 HEK293 Progesterone Receptor (PR) Agonism Luciferase Follow-Up Assay (AID 2283937; active = hit-call score of the fitted dose curve at least 0.9, where 1 is the maximum; inactive = score below 0.9). The procedure, abridged:
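Luminescence read-out (ONE-Glo, 30 min at room temperature) of PR-driven luciferase in HEK293-PR-A-luc cells after 16 h compound exposure at 37C; gain of signal fitted relative to DMSO baseline.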

For experiment [13] the target is unchanged. Put plainly: TOX21_PR_LUC_Followup_Antagonist: Tox21 HEK293 Progesterone Receptor (PR) Antagonism Luciferase Follow-Up Assay (AID 2283938).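 Also: curve fitted upward as signal gain over DMSO baseline despite antagonist label.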 The procedure, abridged:
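Luminescence from ONE-Glo reagent, measured after 30 min at room temperature, served as readout. Cells (HEK293 carrying PR-A-luc) had been treated 16 h at 37C with DMSO-dissolved compounds. Activity was fitted against DMSO controls.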

A short description of experiment [14]: TOX21_PR_LUC_Followup_Antagonist_viability: Viability Assessment in the Tox21 HEK293 Progesterone Receptor (PR) Antagonism Luciferase Follow-Up Assay (AID 2283940). The gist of the method: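 Read-out: CellTiter-Glo ATP luminescence, loss of signal taken as reduced viability. Cells: HEK293-PR-A-luc, 3,000/well, 5 h settling, then 16 h compound exposure at 37C, 0% CO2.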

A short description of experiment [15]: TOX21_PR_LUC_Followup_Agonist_viability: Viability Assessment in the Tox21 HEK293 Progesterone Receptor (PR) Agonism Luciferase Follow-Up Assay (AID 2283941).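 Also: loss of signal means cytotoxicity so actives lower viability.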 The gist of the method: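 Cytotoxicity counter-screen: ATP content by CellTiter-Glo luminescence, loss of signal = reduced viability. HEK293-PR-A-luc, 3,000 cells/well, compound exposure 16 h, 37C.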

Experiment [16] concerns the target Thyroid hormone receptor alpha (Rattus norvegicus) + Thyroid hormone receptor beta (Rattus norvegicus) (UniProt P18113+P63059). Put plainly: TOX21_TR_LUC_GH3_Antagonist_Followup: Tox21 GH3 Thyroid Hormone Receptor Antagonism Luciferase Follow-Up Assay (AID 2283942). The gist of the method: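 Luminescence read-out (ONE-Glo, 30 min at room temperature) in GH3 reporter cells challenged with 1.0 nM T3 final. Compounds ran at 92 uM to 5nM over 15 concentrations for 24 h; DMSO served as negative control and baseline.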

Experiment [17] has as its target THRB (gene 7068) (UniProt P10828). The experiment can be described thus: TOX21_TRB_BLA_Antagonist_Followup_ratio: Tox21 Thyroid Hormone Receptor beta Antagonism Beta-lactamase (BLA) Follow-Up Assay, Ratio (AID 2283958). The gist of the method: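 Read-out: blue/green (460:530 nm) ratio of cleaved to uncleaved CCF4-AM after 2 h at room temperature, fitted against DMSO baseline. HEK293T UAS-bla cells carrying GAL4-human TRβ LBD were exposed 18 h, 37C/5% CO2.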

The target is the same in experiment [18]. The experiment can be described thus: TOX21_TRB_COA_Antagonist_Followup_ratio: Tox21 Thyroid Hormone Receptor beta Antagonism through Coactivator Recruitment Follow-Up Assay, Ratio (AID 2283967). The gist of the method: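 GST-TRb LBD 5.0 nM + 0.10% BSA, compound added; fluorescein-SRC-2 peptide 200 nM, Tb-anti-GST Ab 2 nM. TR-FRET, ex 340 / em 520:495 ratio. Norm: DMSO 0%, T3 100%.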

A short description of experiment [19]: TOX21_TR_RXR_BLA_Antagonist_Followup_viability: Viability Assessment in the Tox21 Thyroid Hormone Receptor beta Retinoid X Receptor alpha (RXRa) Antagonism Beta-lactamase (BLA) Follow-Up Assay (AID 2283979). The procedure, abridged: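 RXRa-bla HEK293T cells (2,500/well, phenol red-free DMEM, 2% charcoal-stripped FBS) were attached 5 h, then exposed to compounds at 11 concentrations in triplicate for 16 h at 37C. Viability measured by CellTiter-Glo ATP luminescence, bidirectional fitting versus DMSO.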

Molecules are shown by their SMILES. Inconclusive results are not listed. Active and inactive are the calls of the source. The calls were made as follows, unless noted: active = hit-call score of the fitted dose curve at least 0.9, where 1 is the maximum; inconclusive = response in the unintended direction; inactive = score below 0.9.

As a reminder, the AC50 is the concentration giving half of the maximal activity seen.

Chain of PGR (gene 5241) (P06401 whole entry, looked up, the tested form may be a part): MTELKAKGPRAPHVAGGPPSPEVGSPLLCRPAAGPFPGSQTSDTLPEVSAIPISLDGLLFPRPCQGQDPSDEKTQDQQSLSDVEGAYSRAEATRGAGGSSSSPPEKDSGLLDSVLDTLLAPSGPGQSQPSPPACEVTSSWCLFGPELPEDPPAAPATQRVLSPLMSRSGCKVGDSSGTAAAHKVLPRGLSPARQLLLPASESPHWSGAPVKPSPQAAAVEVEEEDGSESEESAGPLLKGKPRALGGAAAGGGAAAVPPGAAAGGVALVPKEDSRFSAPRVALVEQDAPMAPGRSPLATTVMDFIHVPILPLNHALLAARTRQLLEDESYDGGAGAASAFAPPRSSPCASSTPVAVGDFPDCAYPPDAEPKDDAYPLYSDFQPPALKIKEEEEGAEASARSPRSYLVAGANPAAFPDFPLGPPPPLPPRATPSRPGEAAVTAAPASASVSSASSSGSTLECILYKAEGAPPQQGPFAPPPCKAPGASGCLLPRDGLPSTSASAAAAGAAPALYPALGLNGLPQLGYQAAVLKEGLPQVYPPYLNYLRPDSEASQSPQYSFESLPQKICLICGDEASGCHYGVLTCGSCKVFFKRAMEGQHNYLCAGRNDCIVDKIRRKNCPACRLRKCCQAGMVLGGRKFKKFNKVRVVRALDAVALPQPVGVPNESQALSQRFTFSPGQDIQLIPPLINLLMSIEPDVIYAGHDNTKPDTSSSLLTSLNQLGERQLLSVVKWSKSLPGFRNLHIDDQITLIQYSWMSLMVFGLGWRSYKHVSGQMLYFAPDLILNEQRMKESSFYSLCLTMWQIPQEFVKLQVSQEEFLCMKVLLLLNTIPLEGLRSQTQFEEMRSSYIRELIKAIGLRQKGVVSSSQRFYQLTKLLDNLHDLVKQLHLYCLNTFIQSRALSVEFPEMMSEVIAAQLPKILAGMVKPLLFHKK
Chain of Cellular tumor antigen p53 (Homo sapiens) (P04637 whole entry, looked up): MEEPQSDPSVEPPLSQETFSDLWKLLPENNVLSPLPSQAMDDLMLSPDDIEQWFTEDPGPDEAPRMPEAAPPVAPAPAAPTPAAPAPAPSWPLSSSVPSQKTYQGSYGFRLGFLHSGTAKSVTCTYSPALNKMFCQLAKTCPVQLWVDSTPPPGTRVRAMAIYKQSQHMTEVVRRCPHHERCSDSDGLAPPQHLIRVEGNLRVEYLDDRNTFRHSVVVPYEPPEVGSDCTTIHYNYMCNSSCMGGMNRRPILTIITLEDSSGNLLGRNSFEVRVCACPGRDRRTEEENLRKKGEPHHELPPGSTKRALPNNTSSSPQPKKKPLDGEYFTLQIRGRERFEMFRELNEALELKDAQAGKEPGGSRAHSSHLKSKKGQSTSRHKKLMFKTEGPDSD
Chain of THRB (gene 7068) (P10828 whole entry, looked up, the tested form may be a part): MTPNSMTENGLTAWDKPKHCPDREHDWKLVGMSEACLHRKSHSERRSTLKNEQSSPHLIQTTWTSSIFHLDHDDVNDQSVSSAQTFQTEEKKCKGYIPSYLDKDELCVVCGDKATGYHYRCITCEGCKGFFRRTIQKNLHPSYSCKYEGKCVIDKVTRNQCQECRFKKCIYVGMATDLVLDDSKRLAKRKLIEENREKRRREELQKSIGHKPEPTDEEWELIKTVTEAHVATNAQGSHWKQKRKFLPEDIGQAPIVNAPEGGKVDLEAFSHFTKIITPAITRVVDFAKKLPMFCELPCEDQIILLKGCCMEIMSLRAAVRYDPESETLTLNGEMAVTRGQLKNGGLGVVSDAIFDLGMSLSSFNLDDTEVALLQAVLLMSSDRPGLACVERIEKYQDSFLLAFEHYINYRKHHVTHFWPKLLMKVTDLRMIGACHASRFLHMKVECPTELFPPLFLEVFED

Consider `COP(=O)(OC)OC(=CCl)c1cc(Cl)c(Cl)cc1Cl`, for which the molecule was classed as inactive in experiment [1], in experiment [2], in experiment [3], in [4], in [5] and in [6].

As for `O=[N+]([O-])c1ccc2ccc3cccc4ccc1c2c34`, the molecule was called inactive in experiment [1], in [2], in experiment [7], in experiment [5], in experiment [8] and in experiment [10]. Further, the result in [11], in [12], in [14] and in [15] was inactive. For the same molecule, the values for the AC50 in [9] and in experiment [13] were 12.2 µM (active) and 13 µM (active), respectively.

Turning to `Cc1ccc2c(c1)C1CN(C)CCC1N2` (stereo unspecified), the call in [1], in experiment [2], in experiment [7], in [5] and in experiment [6] was inactive.

As to `O=C(Cl)OCc1ccccc1`, the call in experiment [1], in experiment [2], in experiment [7], in [5], in [8] and in [6] was inactive.

Regarding `C=CCOCC1CO1` (stereo unspecified), the call in [1], in experiment [2], in experiment [3], in experiment [4], in experiment [5] and in [8] was inactive.

Turning to `CN1CCc2cc(Cl)c(O)cc2[C@H]2c3ccccc3CC[C@@H]21`, the molecule was classed as inactive in [1], in experiment [2], in experiment [3], in experiment [4], in experiment [5] and in [8].

Consider `CCC/C=C/C=C/C(=O)O[C@H]1/C(=C/C(=O)OC)C[C@H]2C[C@H]([C@@H](C)O)OC(=O)C[C@H](O)C[C@@H]3C[C@H](OC(C)=O)C(C)(C)[C@](O)(C[C@@H]4C/C(=C/C(=O)OC)C[C@H](/C=C/C(C)(C)[C@]1(O)O2)O4)O3`, for which the result in [1], in [2], in experiment [3], in experiment [4], in [5] and in [6] was inactive.

With `CN1[C@@H]2CC[C@H]1CC(O)C2` (stereo partly specified), the call in experiment [1], in [2], in [3], in experiment [4], in [5] and in experiment [8] was inactive. Moreover, in experiment [6], the result was inactive.

For the molecule `Cc1cc(C)c(C(=O)P(=O)(C(=O)c2c(C)cc(C)cc2C)c2ccccc2)c(C)c1`, the molecule was classed as inactive in experiment [1], in [2], in experiment [7], in [5] and in experiment [6].

On to `CN1CCC(O)(c2ccc(F)cc2)C(C(=O)c2ccc(F)cc2)C1` (stereo unspecified), for which the outcome in experiment [1], in experiment [2], in experiment [7] and in experiment [5] was inactive.

Regarding `CC(=O)OCC1=C(C(=O)O)N2C(=O)[C@@H](N)[C@H]2SC1`, the outcome in experiment [1], in [2], in experiment [7] and in experiment [5] was inactive.

As for `CC[C@H]1C[C@H]2[C@@H]3CCC4=CC(=O)CC[C@@H]4[C@H]3CC[C@]2(C)[C@H]1O`, the molecule was called inactive in experiment [1], in [2], in experiment [3], in experiment [4], in experiment [8] and in experiment [6]. The result in [9], in experiment [10], in [11], in experiment [13], in experiment [14] and in experiment [15] was inactive. Further, the outcome in [16], in [17], in experiment [18] and in experiment [19] was inactive.

Turning to `CC(C)(CCl)C(=O)Cl`, the result in experiment [1], in experiment [2], in experiment [4], in [5] and in experiment [8] was inactive.

Take `O=C1CCCCC1CN1CCCCC1` (stereo unspecified): the molecule was classed as inactive in experiment [1], in experiment [2], in [3] and in [6].

On to `COC(=O)[C@@H]1[C@H]2CC[C@@H](C[C@H]1OC(=O)c1ccccc1)N2C`, for which the molecule was classed as inactive in experiment [1], in [2], in experiment [4] and in [5].

The values are drawn from PubChem BioAssay (EPA / NIEHS).
